# How the values were obtained:
# Assay in all cases: DAPPL (digital affinity profiling via proximity ligation, sequencing); 10 mM Tris-HCl pH 7.5, 50 mM NaCl, 1 mM DTT, 4% glycerol, room temperature, 30 min; GST-TFs on glutathione beads, 16-mer random dsDNA library, 0.1% formaldehyde crosslink after washing; high values mean tight binding
# [1] = target: T1, FLI1 (Homo sapiens, UniProt Q01543 1-452); details: protein: recombinant; tags: N-terminal GST; dsDNA, one strand shown
# T1 sequence: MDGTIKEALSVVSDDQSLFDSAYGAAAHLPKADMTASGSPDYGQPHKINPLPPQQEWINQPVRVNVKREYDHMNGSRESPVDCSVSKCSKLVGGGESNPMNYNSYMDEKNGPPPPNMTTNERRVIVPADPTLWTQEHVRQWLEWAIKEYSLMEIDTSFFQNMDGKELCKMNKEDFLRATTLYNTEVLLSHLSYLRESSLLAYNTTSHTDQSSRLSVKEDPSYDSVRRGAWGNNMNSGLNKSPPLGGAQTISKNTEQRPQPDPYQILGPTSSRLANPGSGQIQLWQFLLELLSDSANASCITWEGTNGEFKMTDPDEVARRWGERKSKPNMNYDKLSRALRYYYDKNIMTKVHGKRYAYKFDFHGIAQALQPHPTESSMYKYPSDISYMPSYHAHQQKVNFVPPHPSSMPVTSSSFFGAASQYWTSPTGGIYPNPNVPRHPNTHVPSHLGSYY
# How it was run: (§1)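 A tag-only sample was pooled with DNA-barcoded human transcription factors that had been expressed in yeast as GST fusions and captured on glutathione beads. The pools were incubated for 30 min at room temperature with 200 nmole of a random double-stranded 16-mer DNA library in Tris/NaCl/DTT/glycerol buffer, then washed, crosslinked with 0.1% formaldehyde, proximity-ligated (BsaI/T4 ligase, 1 h, 37 °C), PCR-amplified and sequenced on an Illumina NextSeq500. Binding signal is each hexamer's read frequency for a factor divided by its frequency for the tag-only sample.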
# [2] = target: T2, ELK1 (Homo sapiens, UniProt P19419 1-428); details: protein: recombinant; tags: N-terminal GST; dsDNA, one strand shown
# T2 sequence: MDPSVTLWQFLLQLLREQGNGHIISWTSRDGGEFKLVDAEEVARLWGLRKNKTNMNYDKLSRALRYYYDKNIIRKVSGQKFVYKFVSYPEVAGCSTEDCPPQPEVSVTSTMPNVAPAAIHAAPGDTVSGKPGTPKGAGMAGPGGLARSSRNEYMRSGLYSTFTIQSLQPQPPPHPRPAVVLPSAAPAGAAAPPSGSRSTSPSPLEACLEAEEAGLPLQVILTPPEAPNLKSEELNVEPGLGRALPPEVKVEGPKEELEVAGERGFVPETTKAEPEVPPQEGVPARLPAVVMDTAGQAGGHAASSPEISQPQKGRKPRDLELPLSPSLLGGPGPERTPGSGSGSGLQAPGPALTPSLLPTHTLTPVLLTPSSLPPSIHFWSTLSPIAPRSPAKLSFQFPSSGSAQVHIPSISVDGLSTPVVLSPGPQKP
# How it was run: as §1
# [3] = target: T3, GABPA (Homo sapiens, UniProt Q06546 1-454); details: protein: recombinant; tags: N-terminal GST; dsDNA, one strand shown
# T3 sequence: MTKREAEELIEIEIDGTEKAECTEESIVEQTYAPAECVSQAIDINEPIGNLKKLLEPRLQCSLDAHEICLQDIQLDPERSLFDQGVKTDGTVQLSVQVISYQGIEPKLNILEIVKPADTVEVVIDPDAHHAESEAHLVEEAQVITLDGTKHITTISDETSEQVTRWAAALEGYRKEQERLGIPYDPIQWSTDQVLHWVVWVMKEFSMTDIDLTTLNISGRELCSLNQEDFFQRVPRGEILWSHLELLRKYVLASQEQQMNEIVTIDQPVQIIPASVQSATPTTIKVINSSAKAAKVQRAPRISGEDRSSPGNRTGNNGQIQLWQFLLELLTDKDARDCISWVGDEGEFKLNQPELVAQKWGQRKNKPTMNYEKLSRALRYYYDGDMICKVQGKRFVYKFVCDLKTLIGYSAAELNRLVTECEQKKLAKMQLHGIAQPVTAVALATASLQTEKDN
# How it was run: as §1
# [4] = target: T4, ERG (Homo sapiens, UniProt P11308 1-479); details: protein: recombinant; tags: N-terminal GST; dsDNA, one strand shown
# T4 sequence: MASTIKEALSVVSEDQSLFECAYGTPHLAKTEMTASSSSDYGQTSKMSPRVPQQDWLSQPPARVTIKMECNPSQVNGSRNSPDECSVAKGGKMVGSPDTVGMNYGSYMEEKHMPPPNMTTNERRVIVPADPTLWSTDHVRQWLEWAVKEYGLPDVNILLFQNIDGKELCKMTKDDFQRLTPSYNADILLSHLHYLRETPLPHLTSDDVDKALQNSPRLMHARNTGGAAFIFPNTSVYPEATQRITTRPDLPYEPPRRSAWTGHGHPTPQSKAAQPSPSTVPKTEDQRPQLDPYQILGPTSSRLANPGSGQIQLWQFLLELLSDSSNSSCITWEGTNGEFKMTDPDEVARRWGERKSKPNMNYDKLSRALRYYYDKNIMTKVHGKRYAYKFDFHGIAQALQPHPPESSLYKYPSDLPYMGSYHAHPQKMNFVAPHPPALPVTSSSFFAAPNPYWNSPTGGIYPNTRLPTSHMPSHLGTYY
# How it was run: as §1
# [5] = target: ELF1 (Homo sapiens, UniProt P32519 1-619); details: protein: recombinant; tags: N-terminal GST; dsDNA, one strand shown
# How it was run: as §1
# [6] = target: T5, EHF (Homo sapiens, UniProt Q9NZC4 1-300); details: protein: recombinant; tags: N-terminal GST; dsDNA, one strand shown
# T5 sequence: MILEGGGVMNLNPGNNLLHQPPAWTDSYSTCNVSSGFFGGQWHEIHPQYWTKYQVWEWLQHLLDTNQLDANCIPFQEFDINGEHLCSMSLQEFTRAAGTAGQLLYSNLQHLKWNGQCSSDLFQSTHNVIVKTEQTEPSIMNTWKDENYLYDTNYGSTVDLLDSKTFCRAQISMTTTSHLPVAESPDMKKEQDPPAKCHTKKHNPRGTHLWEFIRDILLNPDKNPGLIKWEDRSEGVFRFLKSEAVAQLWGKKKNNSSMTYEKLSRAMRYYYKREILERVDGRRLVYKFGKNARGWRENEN
# How it was run: as §1
# [7] = target: SPI1 (Homo sapiens, UniProt P17947 1-270); details: protein: recombinant; tags: N-terminal GST; dsDNA, one strand shown
# How it was run: as §1
# [8] = target: SPIB (Homo sapiens, UniProt Q01892 1-262); details: protein: recombinant; tags: N-terminal GST; dsDNA, one strand shown
# How it was run: as §1
# [9] = target: T6, ELK3 (Homo sapiens, UniProt P41970 1-407); details: protein: recombinant; tags: N-terminal GST; dsDNA, one strand shown
# T6 sequence: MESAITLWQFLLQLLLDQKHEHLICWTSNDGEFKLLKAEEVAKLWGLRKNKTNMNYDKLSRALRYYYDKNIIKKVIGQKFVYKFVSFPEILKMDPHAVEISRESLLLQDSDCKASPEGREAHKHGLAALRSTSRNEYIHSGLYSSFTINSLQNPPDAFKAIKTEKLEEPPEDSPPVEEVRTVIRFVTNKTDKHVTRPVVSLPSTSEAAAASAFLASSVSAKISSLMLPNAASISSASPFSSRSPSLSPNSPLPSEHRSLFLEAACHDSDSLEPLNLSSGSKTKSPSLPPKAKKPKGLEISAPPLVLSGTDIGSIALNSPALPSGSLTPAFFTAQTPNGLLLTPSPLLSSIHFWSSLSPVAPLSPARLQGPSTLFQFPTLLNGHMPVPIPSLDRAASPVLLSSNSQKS
# How it was run: as §1
# [10] = target: T7, FEV (Homo sapiens, UniProt Q99581 1-238); details: protein: recombinant; tags: N-terminal GST; dsDNA, one strand shown
# T7 sequence: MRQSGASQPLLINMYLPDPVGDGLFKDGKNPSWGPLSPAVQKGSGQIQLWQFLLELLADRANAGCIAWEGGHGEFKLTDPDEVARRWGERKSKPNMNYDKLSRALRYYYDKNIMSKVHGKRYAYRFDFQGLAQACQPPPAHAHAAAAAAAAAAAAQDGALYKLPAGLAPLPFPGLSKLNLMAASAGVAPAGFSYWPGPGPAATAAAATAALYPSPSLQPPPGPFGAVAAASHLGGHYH
# How it was run: as §1
# [11] = target: ETV5 (Homo sapiens, UniProt P41161 1-510); details: protein: recombinant; tags: N-terminal GST; dsDNA, one strand shown
# How it was run: as §1
# [12] = target: HSF1 (Homo sapiens, UniProt Q00613 1-529); details: protein: recombinant; tags: N-terminal GST; chain copies: 3; dsDNA, one strand shown
# How it was run: as §1
# [13] = target: T8, SPIC (Homo sapiens, UniProt Q8N5J4 1-248); details: protein: recombinant; tags: N-terminal GST; dsDNA, one strand shown
# T8 sequence: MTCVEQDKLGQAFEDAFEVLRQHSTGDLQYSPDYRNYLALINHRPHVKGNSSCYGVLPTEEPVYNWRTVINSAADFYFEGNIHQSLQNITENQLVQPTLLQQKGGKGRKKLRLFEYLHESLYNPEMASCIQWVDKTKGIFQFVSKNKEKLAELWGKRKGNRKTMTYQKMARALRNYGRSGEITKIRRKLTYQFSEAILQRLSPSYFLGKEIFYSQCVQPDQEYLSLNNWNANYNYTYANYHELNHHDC
# How it was run: as §1
# [14] = target: ELF4 (Homo sapiens, UniProt Q99607 1-663); details: protein: recombinant; tags: N-terminal GST; dsDNA, one strand shown
# How it was run: as §1
# [15] = target: T9, ELK4 (Homo sapiens, UniProt P28324-2 1-405); details: protein: recombinant; tags: N-terminal GST; dsDNA, one strand shown
# T9 sequence: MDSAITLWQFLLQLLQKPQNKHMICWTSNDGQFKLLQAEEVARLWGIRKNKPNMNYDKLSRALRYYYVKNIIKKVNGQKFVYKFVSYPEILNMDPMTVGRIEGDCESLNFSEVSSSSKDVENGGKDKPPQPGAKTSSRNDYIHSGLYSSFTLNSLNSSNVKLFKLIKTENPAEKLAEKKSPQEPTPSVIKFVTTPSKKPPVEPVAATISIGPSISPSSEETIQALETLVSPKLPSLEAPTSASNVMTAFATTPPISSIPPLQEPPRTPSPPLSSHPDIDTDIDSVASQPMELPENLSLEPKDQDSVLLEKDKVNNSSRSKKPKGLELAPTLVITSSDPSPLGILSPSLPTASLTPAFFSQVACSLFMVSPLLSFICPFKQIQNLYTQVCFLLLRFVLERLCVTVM
# How it was run: as §1
# [16] = target: T10, ETV2 (Homo sapiens, UniProt O00321 1-342); details: protein: recombinant; tags: N-terminal GST; dsDNA, one strand shown
# T10 sequence: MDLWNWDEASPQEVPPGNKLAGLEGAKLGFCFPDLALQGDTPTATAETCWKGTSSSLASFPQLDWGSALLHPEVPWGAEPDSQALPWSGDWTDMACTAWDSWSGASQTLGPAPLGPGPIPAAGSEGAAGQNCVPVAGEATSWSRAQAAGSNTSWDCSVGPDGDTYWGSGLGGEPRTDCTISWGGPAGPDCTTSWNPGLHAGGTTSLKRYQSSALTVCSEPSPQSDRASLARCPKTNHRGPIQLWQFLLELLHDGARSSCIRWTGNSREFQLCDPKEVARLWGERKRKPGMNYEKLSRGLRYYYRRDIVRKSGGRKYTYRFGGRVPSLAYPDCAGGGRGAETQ
# How it was run: as §1
# [17] = target: T11, ELF3 (Homo sapiens, UniProt P78545 1-371); details: protein: recombinant; tags: N-terminal GST; dsDNA, one strand shown
# T11 sequence: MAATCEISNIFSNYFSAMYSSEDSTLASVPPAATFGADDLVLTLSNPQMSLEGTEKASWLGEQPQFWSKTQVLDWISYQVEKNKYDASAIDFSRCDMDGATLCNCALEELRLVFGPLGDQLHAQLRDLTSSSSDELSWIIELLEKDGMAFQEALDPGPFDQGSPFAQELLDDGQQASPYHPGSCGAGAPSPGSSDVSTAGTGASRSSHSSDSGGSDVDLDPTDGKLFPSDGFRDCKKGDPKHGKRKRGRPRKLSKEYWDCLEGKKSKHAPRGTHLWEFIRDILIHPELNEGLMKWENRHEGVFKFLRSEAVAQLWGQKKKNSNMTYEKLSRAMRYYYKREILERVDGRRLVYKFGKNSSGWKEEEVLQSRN
# How it was run: as §1
# [18] = target: CRX (Homo sapiens, UniProt O43186 1-299); details: protein: recombinant; tags: N-terminal GST; dsDNA, one strand shown
# How it was run: as §1
# [19] = target: ETV1 (Homo sapiens, UniProt P50549 1-477); details: protein: recombinant; tags: N-terminal GST; dsDNA, one strand shown
# How it was run: as §1
# ETV5, sequence (P41161 whole entry): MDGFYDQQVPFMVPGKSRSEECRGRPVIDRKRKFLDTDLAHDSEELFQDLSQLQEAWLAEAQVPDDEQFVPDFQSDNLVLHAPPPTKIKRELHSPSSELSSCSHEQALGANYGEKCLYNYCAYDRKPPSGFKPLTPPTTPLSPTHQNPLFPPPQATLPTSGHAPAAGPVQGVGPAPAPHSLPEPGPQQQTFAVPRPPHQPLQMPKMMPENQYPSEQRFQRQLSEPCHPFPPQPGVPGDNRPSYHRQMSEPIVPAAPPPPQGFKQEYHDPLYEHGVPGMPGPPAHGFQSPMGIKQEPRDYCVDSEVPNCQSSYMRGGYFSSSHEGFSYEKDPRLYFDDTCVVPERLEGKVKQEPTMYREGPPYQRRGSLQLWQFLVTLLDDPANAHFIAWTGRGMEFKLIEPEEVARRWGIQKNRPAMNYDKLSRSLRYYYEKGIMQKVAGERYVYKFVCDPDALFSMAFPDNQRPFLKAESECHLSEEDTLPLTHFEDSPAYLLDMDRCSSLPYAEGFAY
# ETV1, sequence (P50549 whole entry): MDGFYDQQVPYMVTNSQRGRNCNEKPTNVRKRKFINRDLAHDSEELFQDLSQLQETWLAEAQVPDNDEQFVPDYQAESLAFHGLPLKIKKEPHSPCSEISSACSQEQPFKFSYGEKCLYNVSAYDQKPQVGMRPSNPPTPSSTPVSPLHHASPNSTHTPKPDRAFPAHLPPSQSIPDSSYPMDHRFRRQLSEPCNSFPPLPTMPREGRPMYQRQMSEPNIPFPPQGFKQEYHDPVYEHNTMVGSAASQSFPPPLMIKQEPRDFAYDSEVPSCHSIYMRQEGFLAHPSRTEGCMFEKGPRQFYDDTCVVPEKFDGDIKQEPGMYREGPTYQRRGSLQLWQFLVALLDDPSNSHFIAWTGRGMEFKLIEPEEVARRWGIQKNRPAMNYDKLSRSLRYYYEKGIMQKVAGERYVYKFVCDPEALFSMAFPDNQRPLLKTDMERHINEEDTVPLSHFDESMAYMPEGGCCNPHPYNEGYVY
# ELF1, sequence (P32519 whole entry): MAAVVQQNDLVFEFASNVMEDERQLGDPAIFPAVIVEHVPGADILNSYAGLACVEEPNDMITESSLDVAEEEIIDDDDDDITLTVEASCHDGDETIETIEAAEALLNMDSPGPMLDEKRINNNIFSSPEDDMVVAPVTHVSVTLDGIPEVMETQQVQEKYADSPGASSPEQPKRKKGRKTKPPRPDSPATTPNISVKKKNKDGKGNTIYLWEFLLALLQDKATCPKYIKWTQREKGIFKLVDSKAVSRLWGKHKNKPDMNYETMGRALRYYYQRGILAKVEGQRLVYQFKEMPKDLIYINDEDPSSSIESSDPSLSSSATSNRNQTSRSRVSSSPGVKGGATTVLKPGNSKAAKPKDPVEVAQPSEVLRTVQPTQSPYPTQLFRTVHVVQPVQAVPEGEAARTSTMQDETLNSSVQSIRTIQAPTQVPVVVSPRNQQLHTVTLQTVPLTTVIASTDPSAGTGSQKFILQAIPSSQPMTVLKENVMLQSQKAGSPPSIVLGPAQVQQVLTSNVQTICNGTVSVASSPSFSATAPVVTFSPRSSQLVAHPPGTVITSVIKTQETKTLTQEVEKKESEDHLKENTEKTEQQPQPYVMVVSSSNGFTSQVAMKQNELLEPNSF
# HSF1, sequence (Q00613 whole entry): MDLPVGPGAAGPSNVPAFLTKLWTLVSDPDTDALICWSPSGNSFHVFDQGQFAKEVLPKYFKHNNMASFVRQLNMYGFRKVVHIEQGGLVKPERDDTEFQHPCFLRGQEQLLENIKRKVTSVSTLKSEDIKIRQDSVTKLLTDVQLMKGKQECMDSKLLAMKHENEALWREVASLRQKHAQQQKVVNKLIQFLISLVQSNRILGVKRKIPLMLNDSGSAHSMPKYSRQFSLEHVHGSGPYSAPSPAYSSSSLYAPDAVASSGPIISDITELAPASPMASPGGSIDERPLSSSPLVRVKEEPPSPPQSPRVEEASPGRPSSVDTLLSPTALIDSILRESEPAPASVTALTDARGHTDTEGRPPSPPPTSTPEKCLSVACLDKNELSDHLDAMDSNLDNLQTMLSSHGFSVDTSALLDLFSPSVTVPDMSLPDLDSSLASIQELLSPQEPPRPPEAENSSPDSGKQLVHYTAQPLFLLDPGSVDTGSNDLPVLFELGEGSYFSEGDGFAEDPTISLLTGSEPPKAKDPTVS
# SPIB, sequence (Q01892 whole entry): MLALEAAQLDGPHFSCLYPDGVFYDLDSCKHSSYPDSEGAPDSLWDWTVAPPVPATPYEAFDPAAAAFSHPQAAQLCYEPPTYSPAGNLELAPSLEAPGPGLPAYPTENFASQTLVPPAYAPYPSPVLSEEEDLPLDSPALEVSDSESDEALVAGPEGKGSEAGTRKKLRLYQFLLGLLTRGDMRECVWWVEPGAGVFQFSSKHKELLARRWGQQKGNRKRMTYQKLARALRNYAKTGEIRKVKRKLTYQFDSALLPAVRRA
# CRX, sequence (O43186 whole entry): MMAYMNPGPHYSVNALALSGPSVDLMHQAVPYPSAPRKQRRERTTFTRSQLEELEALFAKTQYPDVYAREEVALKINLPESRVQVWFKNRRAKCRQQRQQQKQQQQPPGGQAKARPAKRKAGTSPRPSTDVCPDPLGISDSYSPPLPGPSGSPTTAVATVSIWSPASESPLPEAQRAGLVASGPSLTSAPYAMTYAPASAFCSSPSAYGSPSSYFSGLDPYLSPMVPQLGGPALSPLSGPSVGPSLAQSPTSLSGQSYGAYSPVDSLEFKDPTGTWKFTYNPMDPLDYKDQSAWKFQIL
# ELF4, sequence (Q99607 whole entry): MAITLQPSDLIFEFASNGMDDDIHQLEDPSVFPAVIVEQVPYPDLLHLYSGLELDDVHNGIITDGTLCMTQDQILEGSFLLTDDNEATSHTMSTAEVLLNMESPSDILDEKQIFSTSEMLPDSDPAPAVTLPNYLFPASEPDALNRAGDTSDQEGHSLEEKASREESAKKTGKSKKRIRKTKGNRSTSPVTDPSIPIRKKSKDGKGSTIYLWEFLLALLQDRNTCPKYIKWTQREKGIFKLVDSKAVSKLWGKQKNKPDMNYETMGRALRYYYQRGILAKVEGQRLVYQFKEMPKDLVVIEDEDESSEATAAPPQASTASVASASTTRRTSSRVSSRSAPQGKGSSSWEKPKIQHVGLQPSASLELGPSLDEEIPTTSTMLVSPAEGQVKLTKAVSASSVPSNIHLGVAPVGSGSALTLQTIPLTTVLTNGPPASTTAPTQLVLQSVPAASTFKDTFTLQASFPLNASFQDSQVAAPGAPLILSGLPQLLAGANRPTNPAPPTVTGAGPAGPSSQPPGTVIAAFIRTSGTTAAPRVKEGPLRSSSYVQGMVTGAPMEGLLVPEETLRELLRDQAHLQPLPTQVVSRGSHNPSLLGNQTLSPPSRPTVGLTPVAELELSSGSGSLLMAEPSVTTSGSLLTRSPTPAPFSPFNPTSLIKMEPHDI
sequence,measurement,setting,value
AAAAAA,binding signal,[1],"1.29 fold enrichment (6-mer frequency, TF over GST control)"
same,binding signal,[2],"1.28 fold enrichment (6-mer frequency, TF over GST control)"
same,binding signal,[3],"1.3 fold enrichment (6-mer frequency, TF over GST control)"
same,binding signal,[4],"1.2 fold enrichment (6-mer frequency, TF over GST control)"
same,binding signal,[5],"1.32 fold enrichment (6-mer frequency, TF over GST control)"
same,binding signal,[6],"1.45 fold enrichment (6-mer frequency, TF over GST control)"
same,binding signal,[7],"1.52 fold enrichment (6-mer frequency, TF over GST control)"
same,binding signal,[8],"1.4 fold enrichment (6-mer frequency, TF over GST control)"
same,binding signal,[9],"1.41 fold enrichment (6-mer frequency, TF over GST control)"
same,binding signal,[10],"1.37 fold enrichment (6-mer frequency, TF over GST control)"
same,binding signal,[11],"1.35 fold enrichment (6-mer frequency, TF over GST control)"
same,binding signal,[12],"1.41 fold enrichment (6-mer frequency, TF over GST control)"
same,binding signal,[13],"1.29 fold enrichment (6-mer frequency, TF over GST control)"
same,binding signal,[14],"1.37 fold enrichment (6-mer frequency, TF over GST control)"
same,binding signal,[15],"1.23 fold enrichment (6-mer frequency, TF over GST control)"
same,binding signal,[16],"1.35 fold enrichment (6-mer frequency, TF over GST control)"
same,binding signal,[17],"1.26 fold enrichment (6-mer frequency, TF over GST control)"
same,binding signal,[18],"1.22 fold enrichment (6-mer frequency, TF over GST control)"
same,binding signal,[19],"1.27 fold enrichment (6-mer frequency, TF over GST control)"
